D2 ag-1 – activates the human D2 dopamine receptor; DiscoveRx PathHunter D2 beta-arrestin, luminescence, 90 min; 100% = 57 uM dopamine signal; P14416; activation, % (concentration not given with the values); hit rate 0.084% among 360,000; in the data active = activation above about 40%
Target sequence (P14416 whole entry, looked up): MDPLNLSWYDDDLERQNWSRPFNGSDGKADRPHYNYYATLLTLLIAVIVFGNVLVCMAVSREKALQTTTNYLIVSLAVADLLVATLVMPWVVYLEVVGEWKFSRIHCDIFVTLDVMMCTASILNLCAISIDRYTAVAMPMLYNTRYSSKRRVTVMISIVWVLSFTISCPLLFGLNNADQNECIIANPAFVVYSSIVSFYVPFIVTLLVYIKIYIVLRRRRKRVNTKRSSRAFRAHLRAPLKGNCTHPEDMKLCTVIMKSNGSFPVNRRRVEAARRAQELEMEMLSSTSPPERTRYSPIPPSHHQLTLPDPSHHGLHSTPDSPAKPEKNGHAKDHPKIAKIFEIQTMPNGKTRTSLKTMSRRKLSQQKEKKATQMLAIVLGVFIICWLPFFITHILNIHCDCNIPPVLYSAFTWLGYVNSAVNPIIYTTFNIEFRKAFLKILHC
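DiscoveRx PathHunter D2 beta-arrestin cells (2,100/well) attached overnight, then compound-stimulated 90 min at 37 C in HBSS/10 mM HEPES/0.1% Tween-20 buffer; beta-galactosidase complementation read by luminescence after 1 h at ambient temperature. Dopamine 57 uM final (EC100) as control.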
D2 PAM-1 – positive allosteric modulators of human D2 dopamine receptor | P14416 | DiscoveRx D2 beta-arrestin cells, luminescence, 90 min; 100% = 57 uM dopamine signal | potentiation, % (no concentration beside the values) | hit rate 0.23% among 360,000 | AID 624464; in the data active = potentiation above about 50%
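D2 cells co-treated with compound plus 50 nM dopamine (EC20) for 90 min at 37 deg C to detect potentiation. Beta-arrestin recruitment was read as enzyme-fragment luminescence after 1 h at ambient temperature. Full response was set by 57 uM dopamine.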
D2 antagonist – antagonizes the human D2 dopamine receptor; inhibition, % at 10 µM; HEK293 TREx D2 cells, calcium flux, dopamine EC80; P14416; hit rate 2% among 340,000; AID 485344; in the data active = inhibition above about 30%; inactive = below that, where a call was filed; also: 0% is about no effect
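Calcium mobilization kinetics were recorded at 1 s intervals in tetracycline-induced HEK293 T-REx D2 cells, first for 180 s after compound addition and then 180 s after EC80 dopamine.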
D2 PAM-2 – positive allosteric modulators of human D2 dopamine receptor; P14416; HEK293 T-REx D2, calcium flux, EC20 dopamine potentiation; potentiation, % at 10 µM; hit rate 0.34% among 340,000; AID 485347;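 active = potentiation over 3 SD above the plate norm, cut at about 30% in these data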; also: 0% is about no effect
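Primary screen. Calcium kinetics in induced HEK293 T-REx D2 cells: compound pre-addition 180 s, EC20 dopamine, 180 s more.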
D2 ag-2 – agonists of human D2 dopamine receptor | P14416 | HEK293 T-REx D2 cells, calcium flux agonist mode | activation, % at 2 µM | hit rate 0.53% among 340,000 | AID 485358;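 active = activation over 3 SD above normal in the single-dose calcium agonist read, cut at about 30% in these data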; also: 0% is about no effect
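Calcium-flux readout, 1 cycle/sec over 180 s following compound pin transfer, in inducible HEK293 Trex D2 cells (force-coupled); dopamine controls included. Positive calcium responses during this window marked compounds as potential agonists.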
An asterisk follows results filed as active. Sampled rows, rich in hits. Any-hit rate of the full collection: about 2.4%.

Screening Cc1cccc(NS(=O)(=O)Cc2ccccc2)n1 returned D2 ag-1 -1, D2 PAM-1 -2, D2 antagonist -30, D2 PAM-2 -6 and D2 ag-2 0.
CCN(CC)CCOC(=O)c1ccc(Cl)cc1Cl was read as D2 ag-1 -1, D2 PAM-1 -29, D2 antagonist 33*, D2 PAM-2 -14 and D2 ag-2 -1.
COc1ccccc1/C=N/NC(=O)c1ccc(Br)cc1 was read as D2 ag-1 -1, D2 PAM-1 -15, D2 antagonist 72*, D2 PAM-2 -13 and D2 ag-2 -1.
For CCN(Cc1ccccc1)C1CCN(Cc2ccc(SC)cc2)CC1 the results were D2 ag-1 -2 and D2 PAM-1 -13.
Screening Cc1ccc(NC(=O)C2CCN(S(=O)(=O)c3cccc4nonc34)CC2)cc1 returned D2 ag-1 5, D2 PAM-1 2 and D2 PAM-2 -6.
CN1OC[C@@H]2CN(C(=O)NC3CCCCC3)[C@H](c3ccc(N4CCCCC4)cc3)C[C@@H]21 was read as D2 ag-1 3 and D2 PAM-1 0.
For CC(C)NC(=O)Cc1ccc(Br)cc1 the results were D2 ag-1 -1, D2 PAM-1 6, D2 antagonist 4, D2 PAM-2 4 and D2 ag-2 1.
COc1ccc(CCC(=O)Nc2ccc(C)c(S(=O)(=O)N(C)C)c2)cc1OC was read as D2 ag-1 -2, D2 PAM-1 -10, D2 antagonist -19, D2 PAM-2 7 and D2 ag-2 0.
`CCN1CCN(C2=CC3=CC(=C(C#N)C#N)CCC3CC2)CC1` (configuration not stated) gave D2 ag-1 4, D2 PAM-1 -11, D2 antagonist 79*, D2 PAM-2 -33 and D2 ag-2 142*.
`CN(C(=O)CS(=O)(=O)Cc1ccccc1Cl)c1ccccc1` gave D2 ag-1 1, D2 PAM-1 4, D2 antagonist 3, D2 PAM-2 -12 and D2 ag-2 0.
CCOC(=O)N1CCN(C(=O)C(=O)Nc2sc3c(c2C(N)=O)CC(C)(C)OC3)CC1 was read as D2 ag-1 -1, D2 PAM-1 7, D2 antagonist 33*, D2 PAM-2 5 and D2 ag-2 0.
For O=C(C1COc2ccccc2O1)N1CCN(c2ccccc2)CC1 (configuration not stated) the results were D2 ag-1 -1, D2 PAM-1 -13, D2 antagonist 41*, D2 PAM-2 -4 and D2 ag-2 0.
For Cc1ccc(/C=C/c2onc(C)c2S(=O)(=O)N2CCC(C(=O)Nc3ccc(C)c(N(C)C)c3)CC2)cc1 the results were D2 PAM-2 -23 and D2 ag-2 1.
`COc1ccc(CC(=O)NCCc2cnc[nH]2)cc1` gave D2 ag-1 -5, D2 PAM-1 -11, D2 antagonist 4, D2 PAM-2 7 and D2 ag-2 0.
For CCOC(=O)Nc1ccc2c(c1)Nc1ccccc1S2 the results were D2 ag-1 11, D2 PAM-1 63*, D2 antagonist -7, D2 PAM-2 4 and D2 ag-2 1.
Cc1ccc2c(C)c(C(=O)Nc3c(C)n(C)n(-c4ccccc4)c3=O)oc2c1C was read as D2 ag-1 45*, D2 PAM-1 26, D2 antagonist -7, D2 PAM-2 7 and D2 ag-2 14.
For CCCOc1ccc(C2c3c(oc4ccccc4c3=O)C(=O)N2CCCN2CCOCC2)cc1 (configuration not stated) the results were D2 ag-1 -2, D2 PAM-1 3, D2 antagonist 36*, D2 PAM-2 -3 and D2 ag-2 1.
CCOc1ccc(-c2nnn(CC(=O)NCc3ccccc3)n2)cc1 was read as D2 ag-1 1, D2 PAM-1 -7, D2 antagonist 6, D2 PAM-2 11 and D2 ag-2 -1.
For CCOc1ccccc1NC(=O)CSc1nnnn1-c1ccccc1 the results were D2 ag-1 0, D2 PAM-1 -7, D2 antagonist 31*, D2 PAM-2 -2 and D2 ag-2 2.
For CCOC(=O)C1C(=O)Nc2nc(C)nn2C1c1ccccc1 (configuration not stated) the results were D2 ag-1 -2, D2 PAM-1 -13, D2 antagonist 42*, D2 PAM-2 5 and D2 ag-2 1.
Screening OC(CN1CCN(c2ccccc2Cl)CC1)c1ccccc1 (configuration not stated) returned D2 ag-1 2, D2 PAM-1 -12, D2 antagonist 86*, D2 PAM-2 -21 and D2 ag-2 7.
Screening Cc1cc(C)c(O)c(-c2cc(C(=O)Nc3ccc(S(=O)(=O)N4CCOCC4)cc3)[nH]n2)c1 returned D2 ag-1 4, D2 PAM-1 16, D2 antagonist -7, D2 PAM-2 36* and D2 ag-2 1.
CCCN1CCN(c2nnc(-n3cccc3C(=O)Nc3ccccc3C(F)(F)F)s2)CC1 was read as D2 PAM-2 -3.
CN1CCN(C2=Cc3ccccc3Sc3cc(F)c(F)cc32)CC1 was read as D2 ag-1 -4, D2 PAM-1 -43, D2 antagonist -24, D2 PAM-2 0 and D2 ag-2 -2.
For COc1ccc(OC)c(/C=N/NC(=O)CCCC(=O)Nc2cccc(Br)c2)c1 the results were D2 ag-1 -2, D2 PAM-1 -12, D2 antagonist 68*, D2 PAM-2 -4 and D2 ag-2 1.
Screening CC(C)(CNC(=O)c1ccc(Br)o1)N1CCOCC1 returned D2 ag-1 -2, D2 PAM-1 -17, D2 antagonist 7, D2 PAM-2 8 and D2 ag-2 0.
`CCCc1cc(=O)[nH]c(SCC(=O)N2CCN(c3ccccc3)CC2)n1` gave D2 ag-1 0, D2 PAM-1 -20, D2 antagonist 38*, D2 PAM-2 -4 and D2 ag-2 0.
CC1CN(C(=O)c2cc3ccccc3cc2O)CC(C)O1 (configuration not stated) was read as D2 ag-1 3 and D2 PAM-1 6.
Screening O=C(Nc1ccc(N2CCN(Cc3ccccc3Cl)CC2)cc1)c1cccnc1 returned D2 ag-1 0, D2 PAM-1 -6, D2 antagonist 15, D2 PAM-2 -3 and D2 ag-2 1.
Screening Cc1ccc(S(=O)(=O)N(C)c2ccc(C(=O)NCc3ccccn3)cc2)cc1 returned D2 ag-1 2, D2 PAM-1 -7, D2 antagonist 57*, D2 PAM-2 -12 and D2 ag-2 0.
Screening COc1ccc(NC(=O)c2ccc(CNS(=O)(=O)c3ccc4c(c3)C(C)(C)C(=O)N4C)cc2)cc1 returned D2 PAM-2 -17 and D2 ag-2 -1.
Screening CCCOc1cc(N)ccc1C(=O)OCCN(CC)CC returned D2 ag-1 -5, D2 PAM-1 -21, D2 antagonist -6, D2 PAM-2 4 and D2 ag-2 0.
Screening CCOC(=O)CNC(=O)c1sc(NC(=O)/C=C/c2ccccc2)nc1C returned D2 ag-1 0, D2 PAM-1 -4, D2 antagonist 34*, D2 PAM-2 -12 and D2 ag-2 0.

Screening results: PubChem, National Center for Advancing Translational Sciences (NCATS)
